Bioassay records (PubChem)
An excerpt weighted towards active compounds, which were near 19% of everything screened.
HT1080-NT tox – qHTS for induction of synthetic lethality in tumor cells producing 2HG: qHTS for the HT-1080-NT fibrosarcoma cell line | 1.6% of 360,000 active | HT-1080-NT fibrosarcoma viability, CellTiter-Glo ATP luminescence, 48 h | Potency, µM (titrated, usually from 46.1 µM), inactives show top-dose activity, negative = less viability, actives largely listed as cytotoxic;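 note: NT is the 2HG producing partner of a matched IDH1 knockdown line; potency is the fitted concentration of half-maximal effect; 0% = DMSO-treated cells and -100% = media-only wells without cells; nearly all actives have a fitted effect of over 55% in size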
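A 48-hour cytotoxicity screen used HT-1080-NT cells plated 2 hours before compound delivery. ATP-based CellTiter-Glo luminescence measured viability, normalized to DMSO and no-cell controls.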
TDP1 cell CPT – qHTS for Inhibitors of human tyrosyl-DNA phosphodiesterase 1 (TDP1): qHTS in cells in presence of CPT | Potency, µM (doses to about 46.2 µM), without a hit: top-dose activity change, negative = growth inhibition, actives largely listed as inhibitors | AID 686979, 2013 | 12% of 420,000 active | chicken DT40 Tdp1-/-;hTDP1 cells + 20 nM CPT, ATP luminescence, 48 h; note: potency is the fitted concentration of half-maximal effect; nearly all actives have a fitted effect of over 55% in size
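Cell growth measured by CellTiter-Glo luminescence after a minimum 48 h, 37 C compound exposure with 20 nM CPT in Tdp1-knockout DT40 cells stably expressing hTDP1, seeded 400/well; qHTS titration format.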
uPA surface inh – qHTS for Inhibitors of Cell Surface uPA Generation; cell surface uPA generation assay, qHTS; 0.31% of 330,000 active; Potency, µM (highest dose often 38.3 µM), without a hit: at the top dose activity change, negative = inhibition, actives largely listed as inhibitors; active = well fitted inhibition curve with a large enough effect; inconclusive = small, poorly fitted or top-dose-only effect; inactive = no such curve, though single readings can be large or run the other way; tested in mouse RAW 264.7 cells; note: potency is the fitted concentration of half-maximal effect; nearly all actives have a fitted effect of over 55% in size
DT40 TDP1 no CPT – qHTS for Inhibitors of human tyrosyl-DNA phosphodiesterase 1 (TDP1): qHTS in cells in absence of CPT; 15% of 420,000 active; Potency, µM (top dose mostly 46.2 µM), for inactives: top-dose activity change, negative = growth inhibition, hits mostly inhibitors; DT40 Tdp1-/- hTDP1 cells, no CPT, ATP luminescence, 48 h; note: potency is the fitted concentration of half-maximal effect; nearly all actives have a fitted effect of over 55% in size
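No-CPT arm: Tdp1-/-;hTDP1 DT40 cells (400/well) plus compounds, incubated ≥48 hr at 37 °C. Readout CellTiter-Glo luminescence.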
HT1080 IDH1KD tx – qHTS for induction of synthetic lethality in tumor cells producing 2HG: qHTS for the HT-1080-IDH1KD cell line | 2% of 360,000 active | HT-1080 IDH1 knockdown viability, ATP luminescence, 48 h | Potency, µM (titrated, usually from 46.1 µM), for inactives: at the top dose activity, negative = toxicity, actives largely listed as cytotoxic | AID 686971, 2013;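 note: potency is the fitted concentration of half-maximal effect; 0% = DMSO wells and -100% = cell-free medium wells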
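HT-1080-IDH1KD cells (IDH1 knocked down), 750/well in RPMI with 5% FBS, treated with compound 48 h at 37 degrees C. Viability by CellTiter-Glo luminescence, normalised to DMSO and no-cell wells; concentration-response curves classed.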
IL1B secr inh – qHTS for Inhibitors of Inflammasome Signaling: IL-1-beta AlphaLISA Primary Screen. THP-1 LPS/ATP IL-1B secretion, AlphaLISA, 16 h; hits give low values. activity change, % at 57.5 µM. 4.7% of 360,000 active. AID 743279, 2014; in the data active = activity change below about -50%; inconclusive = mostly about -30% to -49%
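THP-1 cells pretreated 1 hr with compounds (up to 57.5 uM final), then stimulated with LPS (250 ng/mL final) plus ATP (1.25 mM final); secreted IL-1B measured by AlphaLISA after 16 hr, decreased signal indicating inhibition.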
Starred values were filed as active, the others as inactive; ? = inconclusive; . = not tested or not shown; [ ] = another dose, or the depositor's remark. Unless noted, calls come from the whole dose curve; as a rule, active = well fitted curve in the direction sought with a large enough effect; inconclusive = small, poorly fitted or top-dose-only effect, or another doubt; inactive = no such curve, though single readings can be large; an effect the other way counts as inactive or inconclusive. Unless noted, % is set by controls: 0 for no effect and ±100 for the full control effect.

SMILES	HT1080-NT tox	TDP1 cell CPT	uPA surface inh	DT40 TDP1 no CPT	HT1080 IDH1KD tx	IL1B secr inh
Cc1n[nH]c(C)c1N1C(=O)c2cccc3c(N4CCCCCC4)ccc(c23)C1=O	-14%	?	3%	23µM*	-19%	-18
O=C(Nc1ccc2nc(SCC(=O)N3CCCc4ccccc43)sc2c1)c1ccccc1	.	21µM*	.	18µM*	.	.
COc1cccc(NS(=O)(=O)c2ccc3[nH]cc(C(=O)NC(C)c4ccccc4)c(=O)c3c2)c1 (configuration not stated)	.	?	.	-24%	.	.
CCN(CC)C(=O)Cn1cc(C(=O)C(=O)N(C)C2CCN(C)CC2)c2ccccc21	-10%	-12%	-12%	0%	-3%	3
CN1CCN(c2nc(-c3ccccc3C(F)(F)F)nc3ccccc23)CC1	.	-5%	.	-1%	.	.
CC1(C)CC(=O)C=C(Nc2ccc(Br)cc2F)C1	1%	-26%	-3%	-19%	-6%	-81*
O=C(N/N=C/c1ccc(-c2ccccc2[N+](=O)[O-])o1)c1cccnc1	-4%	16µM*	1%	?	0%	15
CC(=O)c1ccc(-c2ccc(C(=O)N(C)Cc3nc4ccccc4c(=O)[nH]3)o2)cc1	-6%	?	7%	23µM*	-12%	7
C[C@@H]1CN([C@@H](C)CO)C(=O)c2cc(N(C)C)ccc2O[C@@H](C)CCCCO[C@@H]1CN(C)Cc1ccc2c(c1)OCO2	12%	16µM*	.	16µM*	10%	-26
O=C(CCn1cnc2onc(-c3ccc(F)cc3)c2c1=O)Nc1ccc(F)c(Cl)c1	.	13µM*	.	15µM*	.	.
Fc1ccc(N2CCN(Cc3ccc4c(c3)CN(Cc3cccn3-c3cccnc3)CCO4)CC2)cc1	.	?	.	21µM*	.	.
COc1ccc(-c2ncccc2OC(=O)C23CC4CC(CC(C4)C2)C3)cc1OC	-11%	?	-4%	?	-27%	5
CCCCN1C(=O)c2ccc(C(=O)Nc3cccc(C)c3C)cc2C1=O	2%	1%	4%	3%	-1%	9
CN1CCN(C(=O)c2cnn(-c3ccc(F)cc3F)c2C2CCN(C(=O)OC(C)(C)C)CC2)CC1	.	10%	.	4%	.	.
COc1ccc(NC2CCCN(C(=O)COc3ccc(C(C)=O)cc3)C2)cc1 (configuration not stated)	-2%	-3%	.	0%	-1%	-17
COc1nccnc1NS(=O)(=O)c1ccc(NCc2cc(Br)ccc2O)cc1	-22%	1%	-2%	-24%	-23%	6
C=CCC(CC=C)(CNC(=O)C(=O)Nc1ccc(C(=O)OCC)cc1)c1ccccc1	.	-11%	.	-26%	.	.
O=S1(=O)C=C(Sc2nnc(-c3ccccc3)o2)c2ccccc21	2.8µM*	0.52µM*	.	0.58µM*	1.3µM*	-102*
CC(C)CC1C(=O)N(Cc2cn(CCC3OCCCO3)nn2)CCS(=O)(=O)N1Cc1ccc(-c2ccc(Cl)c(Cl)c2)cc1 (configuration not stated)	?	15µM*	.	16µM*	?	?
COc1ccc(NC(=O)/C=C/c2cc(Br)ccc2OC)cc1	-1%	?	1%	21µM*	0%	-16
Cc1nc2ccccc2c(-c2ccccc2)c1CC(=O)O	20%	-16%	0%	?	26%	7
Cc1ccc(NC(=O)CSc2nsc(SCC(=O)Nc3ccc(C)cc3C)c2C#N)c(C)c1	-1%	?	2%	?	-18%	39
COC(=O)c1scc(-c2ccc(C)cc2)c1S(=O)(=O)Nc1ccc(NC(C)=O)cc1	.	18µM*	.	?	.	.
Cc1cc(C)c(CSc2ncc(-c3ccc([N+](=O)[O-])cc3)[nH]2)c(C)c1	?	16µM*	-7%	10µM*	26µM*	-59*
CC(C)(C)OC(=O)C[C@H]1C/C=C\C[C@H](CC(=O)N(CCO)Cc2ccccc2)C(=O)N[C@@H](Cc2ccccc2)COC1=O	-1%	16µM*	-4%	?	0%	-20
SMILES	HT1080-NT tox	TDP1 cell CPT	uPA surface inh	DT40 TDP1 no CPT	HT1080 IDH1KD tx	IL1B secr inh
O=C(NCCS(=O)(=O)N1CCN(c2ccccc2F)CC1)C(c1ccccc1)c1ccccc1	.	-7%	.	-20%	.	.
COc1ccc(CNC(=O)c2cc(S(=O)(=O)N3CCOCC3)cn2C)cc1	4%	-23%	5%	2%	-1%	-14
CCCOc1ccc(C(=O)Nc2cc3c(cc2N2CCOCC2)n(C)c(=O)n3C)cc1	.	-9%	.	3%	.	.
C(=C\c1ccco1)/c1nc2ccccc2[nH]1	-19%	?	7.1µM*	23µM*	-23%	37
O=C(CCNS(=O)(=O)c1c(Cl)cccc1Cl)OCC(=O)c1ccccc1	8%	-1%	2%	-14%	0%	5
O=C(/C=C/c1ccc(OCCCF)cc1)Nc1ccnc(-c2ccncc2)n1	-14%	?	4%	23µM*	-7%	10
CC1=NN(Cc2ccccc2)C(=O)C1C(c1ccc(Cl)cc1)C(C#N)C#N (configuration not stated)	-25%	10µM*	-8%	10µM*	0%	-29
COc1ccc(-c2csc(NC(=S)NC(=O)c3ccco3)n2)cc1Br	14%	10µM*	6%	2.9µM*	16%	-7
Cc1cccc(Nc2nn3c(=O)c4ccccc4nc3s2)c1	-6%	-3%	-5%	-9%	-10%	-18
Cc1ccc(S(=O)(=O)NN=CC2(c3ccccc3)CC2)cc1	12%	-18%	.	-29%	4%	-16
Cc1ccc(S(=O)(=O)N2CCn3cccc3C2C)cc1 (configuration not stated)	0%	-5%	0%	-25%	-8%	13
